Measurements reported in PubChem BioAssay (NCI).
The panel holds about 83,000 compounds, 20% with a hit somewhere; the sample as a whole holds those more often.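 Interpretation: 100, growth as untreated; towards 0, rising growth inhibition; 0, no net growth; 0 to -100, cell death. Compounds scoring below 10 were considered active.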 Calls of active or inactive are those of the source.

What was measured:
Assay in all cases: NCI-60 one-dose screen, 48 h (100 = growth as untreated, 0 = no growth, -100 = all killed)
[1] = tested on: NCI-H23 lung; conditions: 10 µM unless noted
[2] = tested on: NCI-H226 lung; conditions: 10 µM unless noted
[3] = tested on: NCI-H322M lung; conditions: 10 µM unless noted
[4] = tested on: HOP-62 NSCLC; conditions: 10 µM unless noted
[5] = tested on: NCI-H460 lung; conditions: 10 µM unless noted
[6] = tested on: HOP-92 NSCLC; conditions: 10 µM unless noted
[7] = tested on: NCI-H522 lung; conditions: 10 µM unless noted
[8] = tested on: A549/ATCC NSCLC; conditions: 10 µM unless noted
[9] = tested on: 786-0 renal; conditions: 10 µM unless noted
[10] = tested on: COLO 205 colon; conditions: 10 µM unless noted
[11] = tested on: DU-145 prostate; conditions: 10 µM unless noted
[12] = tested on: K-562 leukemia; conditions: 10 µM unless noted
[13] = tested on: MALME-3M melanoma; conditions: 10 µM unless noted
[14] = tested on: MDA-MB-231 breast; conditions: 10 µM unless noted
[15] = tested on: RXF 393 renal; conditions: 10 µM unless noted
[16] = tested on: SF-268 CNS; conditions: 10 µM unless noted
[17] = tested on: SF-295 CNS; conditions: 10 µM unless noted
[18] = tested on: SF-539 CNS; conditions: 10 µM unless noted
[19] = tested on: UACC-257 melanoma; conditions: 10 µM
[20] = tested on: M14 melanoma; conditions: 10 µM unless noted

Measured: growth

CCc1ccc(NC(=O)N[C@@H](Cc2cccc(C)c2)C(=O)N[C@@H]2C(=O)N3CCC[C@H]3C(=O)N3CCCC[C@H]3C(=O)N[C@@H](CO)C(=O)N3C[C@H](C)C[C@H]3C(=O)O[C@H]2C)c(F)c1
active: [2] -4.68% | [6] -0.374% | [10] -36% | [15] -9.15%
inactive: [1] 34.4% | [3] 49.9% | [4] 30.5% | [5] 12.5% | [7] 21% | [8] 27.9% | [9] 40.8% | [11] 25.3% | [12] 27% | [13] 37.3% | [14] 33.9% | [16] 30.1% | [17] 12.8% | [18] 37.5% | [19] 15%

O=c1oc2ccc(-c3ccc(F)cc3F)cc2c(=O)n1-c1ccc(F)c(F)c1
inactive: [4] 17.6% | [9] 10.2% | [10] 83.2% | [11] 17.5% | [12] 10.8% | [16] 13.7% | [18] 11.9%
active: [1] 2.21% | [2] 6.65% | [3] 6.5% | [5] 2.7% | [6] -21.4% | [7] -2.51% | [8] 7.96% | [13] -14.6% | [14] 7.85% | [15] -28.4% | [17] -12.6% | [19] -14.9%

CN(C)c1ncc(/C=C2\SC(=S)N(Cc3ccccc3Cl)C2=O)s1
inactive: [1] 80.4% | [2] 83.8% | [3] 80.5% | [4] 88.5% | [5] 29.1% | [6] 94.7% | [7] 77.9% | [8] 63.9% | [9] 67.3% | [10] 91.8% | [11] 97.8% | [12] 68% | [13] 109% | [14] 83.9% | [15] 107% | [16] 94.3% | [17] 66.4% | [18] 74.5% | [19] 98.5%

O=C1CC2(CCOCC2)Oc2ncccc21
active: [7] -49.2% | [10] -13.7% | [12] 4.49% | [13] -31.6% | [14] 8.5%
inactive: [1] 72.5% | [2] 103% | [3] 103% | [4] 101% | [5] 106% | [6] 94.6% | [8] 102% | [9] 47.7% | [11] 97.7% | [15] 92.8% | [16] 65.2% | [17] 109% | [18] 27.7% | [19] 79.2%

COc1ccc([C@H]2c3[nH]c4ccccc4c3C[C@@H]3C(=O)N(C4CCN(Cc5ccccc5)CC4)CC(=O)N23)c(OC)c1
inactive: [1] 93.7% | [2] 82.3% | [3] 90.1% | [4] 80.8% | [5] 54.4% | [6] 68% | [7] 87% | [8] 69.8% | [9] 74.3% | [10] 67.1% | [11] 86.3% | [12] 28.8% | [13] 97.1% | [14] 77.7% | [15] 41.9% | [16] 63% | [17] 94.6% | [18] 81.7% | [19] 94.5%

COc1ccc(NC(=O)[C@H](C)NC(=O)OC(C)(C)C)cc1C(=O)Nc1cccc(-c2cc(=O)c3c(OC)c(OC)c(OC)cc3o2)c1
inactive: [2] 16% | [11] 23% | [12] 10.6% | [16] 34.9%
active: [1] -24.8% | [3] -0.408% | [4] -17.5% | [5] -21.4% | [6] -50% | [7] -46.4% | [8] 7.37% | [9] 0.528% | [10] -70% | [13] -13.2% | [14] -46.4% | [15] -84.4% | [17] -11.4% | [18] -38.1% | [19] -74.4% | [20] -52.3%

CC1CCN(S(=O)(=O)c2ncsc2-c2ccccc2)CC1
inactive: [1] 92.9% | [2] 99.9% | [3] 98.6% | [4] 85.3% | [5] 91.5% | [6] 116% | [7] 98.5% | [8] 93.1% | [9] 30.8% | [10] 112% | [11] 92% | [12] 72.7% | [13] 78.7% | [14] 92% | [16] 82.9% | [17] 30.7% | [18] 44.3% | [19] 106%
active: [15] 9.28%

Nc1cc(F)ccc1NC(=O)c1ccc(NC(=O)C/C=C/c2cccnc2)cn1
active: [6] 5.74% | [7] -4.98% | [10] 1.22% | [11] -3.71% | [15] -17.5% | [18] 6.21%
inactive: [1] 32% | [2] 46.8% | [3] 40.2% | [4] 29.6% | [5] 30% | [8] 31.5% | [9] 41.8% | [12] 20% | [13] 11.6% | [14] 45.3% | [16] 30.8% | [17] 22.3% | [19] 17.8%

CCN1C(=O)N(CC)C2SC(N/N=C/c3ccc(OC)cc3)=NC21 (stereo not drawn)
active: [5] 2.55% | [10] 2.66% | [17] 8.27% | [18] -8.3% | [20] 3.93%
inactive: [1] 24.6% | [2] 51.2% | [3] 42.1% | [4] 48% | [6] 36.4% | [7] 17.1% | [8] 23.9% | [9] 19.6% | [11] 11.2% | [12] 15.7% | [13] 45.8% | [14] 23.4% | [15] 19.6% | [16] 49.7% | [19] 80.4%

Cc1ccc(NC(=O)c2cccc(CN3CCN(C)CC3)c2)cc1Oc1ccc(-c2[nH]nc3ncnc(N)c23)cc1
inactive: [1] 75.6% | [2] 76.9% | [3] 83.9% | [4] 80.9% | [5] 72.8% | [6] 65.3% | [7] 77.1% | [8] 61.9% | [9] 40.8% | [10] 10.1% | [11] 81.9% | [12] 10.6% | [13] 49.2% | [14] 60.7% | [15] 23.3% | [16] 73.8% | [17] 78% | [18] 62% | [19] 75.4%

CN(c1ccc(Br)cc1)S(=O)(=O)c1ccc(-c2cnc(C3CC3)o2)cc1
inactive: [1] 20% | [2] 62.4% | [3] 46.5% | [4] 41.3% | [5] 16.8% | [6] 87.1% | [7] 16.8% | [8] 26.3% | [9] 52.9% | [11] 26.2% | [13] 63.8% | [14] 29.9% | [16] 65.9% | [19] 67.3%
active: [10] 4.79% | [12] 7.96% | [15] 6.23% | [17] -0.0962% | [18] 1.56%

O=C1Nc2cc(OC(F)(F)F)ccc2Oc2ccc(-c3ccnc(N4CCNCC4)c3)cc21
active: [5] -80.6% | [6] -0.729% | [7] -57.2% | [8] 9.42% | [9] -62.7% | [10] -80.2% | [11] -48.5% | [12] -11.4% | [13] -79.3% | [14] -38.2% | [15] -73.4% | [17] -25.7% | [18] -89.8%
inactive: [1] 27.4% | [2] 53% | [3] 39% | [4] 21.6% | [16] 26.8% | [19] 77.3%

COc1ccc(-c2nc3cc(Cl)c(Cl)cc3n2CC(=O)N=Nc2c(O)[nH]c3ccccc23)cc1
active: [2] -8.79% | [11] -11.4% | [15] -21.8%
inactive: [1] 31.4% | [3] 70.3% | [4] 45.3% | [5] 30.3% | [6] 24.1% | [7] 87.9% | [8] 27.8% | [9] 100% | [10] 55% | [12] 28.7% | [13] 35.9% | [14] 54.2% | [16] 64.4% | [17] 79.4% | [18] 13.7% | [19] 95.7% | [20] 50.5%

C#CCOc1ccccc1C(Nc1ccccc1)c1nnnn1C1CCCCC1 (stereo not drawn)
inactive: [1] 103% | [2] 107% | [3] 92.5% | [4] 103% | [5] 103% | [6] 103% | [7] 80.1% | [8] 96% | [9] 88.3% | [10] 112% | [11] 105% | [12] 77.5% | [13] 100% | [14] 96.1% | [15] 113% | [16] 93.7% | [17] 88.5% | [18] 101% | [19] 101%

COc1ccccc1/C=C/C(=O)c1nnn(-c2ccc(C(=O)O)cc2)c1C
inactive: [1] 87.6% | [2] 94.7% | [3] 92.1% | [4] 110% | [5] 96.1% | [6] 101% | [7] 82.4% | [8] 90.3% | [9] 93.2% | [10] 110% | [11] 80.4% | [12] 73.7% | [13] 86.8% | [14] 98.7% | [15] 86.6% | [16] 87.5% | [17] 100% | [18] 91.4% | [19] 81.5% | [20] 77.8%

N#Cc1c(NC(=O)c2ccccc2C(F)(F)F)sc2c1CCC(=O)C2
active: [1] 3.19% | [6] -36.7% | [7] -4.76% | [10] -18.2% | [13] -17.3% | [14] 3.09% | [15] -23.8% | [18] -28.9% | [19] -9.8%
inactive: [2] 13.6% | [3] 95.5% | [4] 33% | [5] 13.5% | [8] 75.4% | [9] 28.7% | [11] 33.8% | [12] 10.9% | [16] 18.9% | [17] 11%
